KCNK3 inh = human KCNK3 channel inhibition, primary screen; 340,000 tested, 0.84% active; CHO-KCNK3 thallium flux, FluxOR fluorescence; stronger effect = lower value; B-score at 10 µM; AID 602410; O14649;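 active means B-score under library mean minus 4 SD, starting fluorescence ratio at most library mean plus 5 SD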;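 further: more negative B-score means stronger inhibition of thallium flux through KCNK3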
TMEM16A act = mouse TMEM16A channel activation, primary screen. Q8BHY3. HEK293 TMEM16A/YFP-H148Q/I152L, iodide quench fluorescence; stronger effect = lower value. B-score at 10 µM. 340,000 tested, 0.3% active;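 active means fluorescence-ratio B-score plate-corrected deviation score at least 3 library SD below zero, with starting fluorescence score within 5 deviations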;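 further: channel opened by trigger with iodide after compound preincubation; score built on the fluorescence ratio of max minus min over baseline; more negative score means more quench and so TMEM16A activation or potentiation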
KCNK9 inh = inhibitors of human KCNK9 two-pore domain potassium channel | Q9NPC2 | HEK293 KCNK9, FluxOR thallium flux fluorescence; stronger effect = lower value | B-score at 10 µM | 310,000 tested, 1.2% active | AID 488922;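 active means ratio B-score over 3 SD below the library mean, with starting fluorescence within 5 SD of its mean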;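 further: negative B-score means less thallium flux so channel inhibition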
ANO1 block = blocks the mouse calcium-activated chloride channel TMEM16A | Q8BHY3 | HEK293 TMEM16A/YFP iodide influx fluorescence, ionomycin | normalized B-score (activity score, 25-100; higher = stronger inhibition) at 10 µM | 310,000 tested, 1.2% active | AID 588511;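 active means ratio plate-corrected score three or more library SD toward inhibition, starting fluorescence score within five deviations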;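 further: score derived from kinetic fluorescence span divided by baseline fluorescence per well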
Kir21 block = blocks the mouse Kir2.1 inward-rectifier potassium channel. HEK293-Kir2.1, FluxOR thallium flux fluorescence; stronger effect = lower value. B-score at 10 µM. 310,000 tested, 0.85% active;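 active means fluorescence ratio B-score at or below minus 3 SD of library scores, with starting-brightness B-score within 2 SD, cut at about -4.2 in these data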;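 further: channel flux triggered by added potassium and thallium sulfate stimulus; B-score of peak minus minimum fluorescence over baseline after thallium stimulus; more negative B-score means stronger Kir2.1 block with less thallium influx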
* = called active by the depositor; i = inactive; / = no result shown. Compounds with a hit are over-represented: about 3.5% of the library has one in this group of screens.

SMILES	KCNK3 inh	TMEM16A act	KCNK9 inh	ANO1 block	Kir21 block
CCn1c(CSCc2ccc(C)cc2)nnc1SCC(=O)N1CCN(c2ccccc2)CC1	i	i	i	25*	1.1
CCCCOC(=O)CSc1nc2c(cc1C#N)C(=O)CC(C)(C)C2	i	i	-8.1*	i	-0.22
COc1cccc(CNc2ccc(S(N)(=O)=O)cc2)c1OCc1ccccc1F	i	i	i	i	-5.1*
COc1ccc(/C=C/C(=O)Nc2c(C(=O)O)[nH]c3ccccc23)cc1OC	i	i	i	i	1.4
Cc1ccc(O)c(NC(=O)c2cccc(NC(=O)c3ccco3)c2)c1	-9.4*	i	-6.9*	i	1.3
COc1ccc(CC(=O)NNC(=O)c2cc(C)oc2C)cc1OC	i	i	i	i	0
CCN(c1cccc(C)c1)S(=O)(=O)c1cc2c3c(c1)CCC(=O)N3CCC2	i	i	i	i	-5.8*
Cc1ccc(C)n1-c1sc2c(c1C#N)CCC(C)C2 (configuration not stated)	i	i	-7.4*	i	0.95
N#C/C(=N/O)c1nc(-c2ccc(F)cc2)cs1	i	i	i	100*	-1.7
COc1cccc(Nc2nc3ccccc3nc2-n2nc(C)cc2C)c1	i	i	i	i	0.11
COc1ccc(OC)c(NC(=O)NCCc2c[nH]c3ccccc23)c1	i	i	i	i	-0.72
Cc1ccc(Cn2c(N/N=C/c3ccncc3)nc3c2c(=O)n(C)c(=O)n3C)cc1	i	i	i	i	-0.09
Cc1ccc(S(=O)(=O)N2CCC(=O)N(CCOCc3cccc(Cl)c3)CC2)cc1	i	i	i	i	-5.5*
COc1ccc(C(=O)N2CCN(S(=O)(=O)c3ccc(Br)cc3)CC2)cc1	i	i	/	/	/
Cc1ccccc1-c1ccccc1CN1[C@@H](C(C)C)COCCS1(=O)=O	i	i	/	/	/
Clc1cccc(-c2nnc(SCc3nc4ccccc4[nH]3)n2Cc2ccco2)c1	i	i	i	i	0.3
CC(C)Nc1nc(Cl)nc(N(C#N)CN2C(=O)c3ccccc3C2=O)n1	i	i	i	i	-5.2*
C[C@H]1CN(S(=O)(=O)c2c(F)cccc2F)CCN1S(=O)(=O)c1ccc2c(c1)OCCO2	i	i	/	/	/
CCCCN(C(=O)Cc1ccc(S(=O)(=O)N2CCOCC2)s1)c1c(N)n(CC(C)C)c(=O)[nH]c1=O	i	i	/	/	/
C=CCn1c(C)cc(-c2csc(NCC)n2)c1C	i	-5.4*	i	i	-0.3
COc1cccc2cc3c(=O)oc4ccccc4c3nc12	i	-12*	i	i	2.1
COc1cccc(NC(=O)CN(C)C(=O)CC2CCCCC2)c1	i	i	/	/	/
CCN1CCN(C(=O)C(Cc2ccccc2)NC(=O)c2ccc(Cl)c(S(=O)(=O)N(C)C)c2)CC1 (configuration not stated)	i	-46*	/	/	/
CCCCc1ccc(NC(=O)CSc2nc(=O)n3cc(C)ccc3n2)cc1	i	i	i	i	0.91
CCc1cc(C(=O)N2CCCC(C(=O)c3cccc4ccccc34)C2)n(C)n1 (configuration not stated)	i	i	i	25*	-3.1
SMILES	KCNK3 inh	TMEM16A act	KCNK9 inh	ANO1 block	Kir21 block
COc1ccc(C[C@H]2CN3C(=NC[C@@H]3Cc3ccc(O)cc3)N2C[C@H](C)NC(=O)c2ccc(C)c(Br)c2)cc1	i	i	i	i	-7.3*
COc1ccccc1C(=O)NNC(=O)c1sccc1-n1cccc1	i	i	i	i	0.42
Cc1ccc(C(=O)NCC(=O)OCC(=O)c2ccc(Br)s2)cc1	i	i	i	i	0.84
CCC(C)c1ccc(S(=O)(=O)N2CCN(C(=O)c3ccc(Cl)c(S(=O)(=O)N4CCOCC4)c3)CC2)cc1 (configuration not stated)	-9.6*	i	/	/	/
CN(CCOc1ccc(Br)cc1)C(=O)CNC(=O)c1ccc2ccccc2c1	i	i	i	i	0.79
O=C(O)c1cc2c(ccc3ccccc32)oc1=O	i	i	i	i	-0.75
C=CCOc1ccc(/C(O)=C2/C(=O)C(=O)N(CCCn3ccnc3)C2c2ccco2)cc1 (configuration not stated)	i	i	i	i	-1.2
CC1CCN(CCCNC(=O)c2ccc(CSCc3cccc(Cl)c3)o2)CC1	i	i	i	i	-6.7*
Cc1ccc(-c2noc(CCC(=O)N3CCN(c4cccc(C(F)(F)F)c4)CC3)n2)cc1	i	i	i	25*	-0.59
CCOc1ccccc1NC(=O)c1ccc(NC(=O)c2ccco2)cc1	i	i	-6.6*	i	0
O=[N+]([O-])c1ccc(Cc2ccccn2)c([N+](=O)[O-])c1	i	i	i	i	-0.26
COc1ccc(CCN(C)Cc2cccc3ccccc23)cc1OC	i	i	i	i	-1
COc1ccccc1NC(=O)c1ccccc1NS(=O)(=O)c1cccs1	i	i	i	i	0.85
CCOc1cc(/C=N/NC(=O)CN2CCCCC2)ccc1OCc1ccc(Cl)cc1	i	i	i	i	-0.18
Cc1cc(=O)[nH]c(SCC(=O)N(CCC#N)c2ccccc2)c1C#N	i	i	i	i	0.02
c1ccc(-c2csc3nnc(SCc4ccc5c(c4)OCO5)n23)cc1	i	i	i	i	-4.3*
CC1CC(CCC(=O)NC(=S)Nc2ccc(S(N)(=O)=O)cc2)C(=O)O1 (configuration not stated)	i	-4.7*	i	i	0.55
CNc1c([N+](=O)[O-])cnn1-c1ccc(Cl)cc1	i	i	-7.9*	i	1.2
Cc1csc(NC(C)c2nc3cc(Cl)c(Cl)cc3n2CCCO)n1 (configuration not stated)	i	i	i	i	2.1
CNS(=O)(=O)c1cccc(C(=O)OCc2cc(=O)oc3c(C)c(O)ccc23)c1	i	i	i	100*	-0.31
COc1ccccc1OCC(=O)n1cc(C(=O)c2cc(Cl)cc(Cl)c2O)cn1	i	i	i	i	0.31
COc1ccc(OCCCCOc2ccccc2Cl)cc1	i	i	i	i	-0.06
O=C(Nc1ccc(S(=O)(=O)N2CCCC2)cc1)C1CCCCC1	i	i	i	i	1.1
COc1ccccc1C(=O)Nc1nc(-c2ccc(S(=O)(=O)N3CCOCC3)cc2)cs1	i	i	i	100*	0.01
COc1ccc(C(C)=O)cc1COc1cccc2c1OC(C)(C)C2	i	i	i	i	-5*
Cc1c(Cc2ccccc2)c(=O)oc2cc(O)cc(O)c12	i	i	i	i	-5.3*
CCOP1(=O)OCC2OC(n3cnc4c(N)ncnc43)C(O)C2O1 (configuration not stated)	i	i	i	i	0.8
